High-throughput results as filed in PubChem.
mcGAS lum: cyclic GMP-AMP synthase inhibitors, mouse, primary biochemical chemiluminescence. Q8C6L5. recombinant cGAS, Kinase-Glo ATP depletion luminescence. inhibition, % at 12.5 µM. 160,000 tested, 0.15% active. AID 1259399, 2018;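 further: 0% = negative control wells and 100% = reference inhibitor with no enzyme activity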
Target sequence (Q8C6L5 whole entry, looked up): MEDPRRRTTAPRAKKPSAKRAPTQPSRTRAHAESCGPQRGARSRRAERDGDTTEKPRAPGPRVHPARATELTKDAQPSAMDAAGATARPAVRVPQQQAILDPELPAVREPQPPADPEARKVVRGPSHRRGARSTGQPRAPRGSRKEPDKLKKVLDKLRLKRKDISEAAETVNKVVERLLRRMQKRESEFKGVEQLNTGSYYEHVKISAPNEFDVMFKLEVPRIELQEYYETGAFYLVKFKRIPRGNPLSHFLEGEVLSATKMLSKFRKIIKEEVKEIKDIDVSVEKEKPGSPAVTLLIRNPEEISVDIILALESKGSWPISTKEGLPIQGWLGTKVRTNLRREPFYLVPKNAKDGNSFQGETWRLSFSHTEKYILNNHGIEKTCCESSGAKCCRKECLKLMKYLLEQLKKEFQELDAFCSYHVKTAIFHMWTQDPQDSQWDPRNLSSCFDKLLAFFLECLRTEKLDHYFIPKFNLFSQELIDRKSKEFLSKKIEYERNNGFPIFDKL
NPYLR7 agonist: agonists of mosquito NPYLR7 receptor, primary screen, cell-based, Aedes aegypti, calcium fluorescence, mosquito biting behavior; activation, % at 10 µM; Aedes aegypti neuropeptide Y-like receptor 7 (NPYLR7); 270,000 tested, 0.15% active; AID 1259423, 2018; HEK293T NPYLR7/Galpha15, GCaMP6s calcium fluorescence; in the data active means activation above about 40%;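 further: 0% = vehicle and 100% = reference agonist at the receptor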
hcGAS lum: Primary biochemical luminescence assay for human cyclic GMP-AMP synthase inhibitors; Q8N884; recombinant h-cGAS, ATP depletion, Kinase-Glo luminescence; inhibition, % at 12.5 µM; 290,000 tested, 0.081% active; AID 1259398, 2018;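 further: 0% = vehicle reaction and 100% = reaction without DNA for no activity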
Numbers without * were called inactive; ! = repeats disagree. A selection: hits, their analogues and other compounds. The true share with any hit is near 0.3%. Unless noted, no stated cut-off is given here; in the data, active means inhibition above about 40%; inactive means the rest.

`O=C(NC1CSc2c1nc1ccccc1c2C(=O)O)c1ccccc1` (centres undefined) gave NPYLR7 agonist 2 and hcGAS lum 41*.
For CCO[C@H]1COC[C@@H]1NC(=O)CN1CCCCCC1 the results were NPYLR7 agonist 2 and hcGAS lum 5.
COc1ccc(CCC2CCCNC2)cc1 (centres undefined) was read as mcGAS lum -18, NPYLR7 agonist 4 and hcGAS lum -1.
For CSCCNC(=O)c1sc2cccc(C)c2c1Cl the results were mcGAS lum -2, NPYLR7 agonist -6 and hcGAS lum -5.
Screening CCNC(=O)CSc1ccc2c3c(cccc13)C(=O)c1ccccc1-2 returned NPYLR7 agonist 37 and hcGAS lum 2.
`COCC(=O)N1CCC(C(NC(=O)c2cccc(OC)c2)C(=O)NCc2ccco2)CC1` (centres undefined) gave mcGAS lum -4, NPYLR7 agonist 6 and hcGAS lum -5.
`Cc1nccn1-c1ccc(CNC(=O)C2CCC(=O)N(Cc3ccccc3F)C2)cc1` (centres undefined) gave NPYLR7 agonist 12 and hcGAS lum -7.
`CCOC(=O)c1nn(-c2ccc(F)cc2)c(=O)cc1OCC` gave NPYLR7 agonist 11 and hcGAS lum -4.
Screening Cc1cccc(OCc2nc(CN(CCN(C)C)C(=O)c3ccccc3F)cs2)c1C returned mcGAS lum -3, NPYLR7 agonist 11 and hcGAS lum -5.
COc1ccc(N2C(=O)CN(CCc3ccc(F)cc3)C3CS(=O)(=O)CC32)cc1 (centres undefined) was read as NPYLR7 agonist 4 and hcGAS lum -7.
`O=C1C(=Cc2cccnc2)Sc2ccccc21` gave mcGAS lum 65*, NPYLR7 agonist 12 and hcGAS lum 0.
Screening CN(CCCNc1ccccc1C#N)C1CCCCC1 returned NPYLR7 agonist 0 and hcGAS lum -9.
`CCNC(=O)NC(=O)C(C)OC(=O)c1[nH]c(C)c(C(C)=O)c1C` (centres undefined) gave NPYLR7 agonist 1 and hcGAS lum -7.
`CC(=O)N1CC(CO)C2(CCN(C(=O)C3CC=CC3)CC2)C1` (centres undefined) gave mcGAS lum -5 and hcGAS lum -9.
`CC1=NN(c2ccc(Cl)c(C(=O)O)c2)C(=O)/C1=C\c1ccc(Br)c([N+](=O)[O-])c1` gave mcGAS lum 50*, NPYLR7 agonist 4 and hcGAS lum 7.
For CN(C)c1ccc(/C=C2/SC(=S)N(CC(=O)O)C2=O)cc1 the results were mcGAS lum -8, NPYLR7 agonist 71* and hcGAS lum 3.
Screening CCCNC(=O)N1CCN(c2nc3c(s2)CN(C(=O)CC)CC3)CC1 returned mcGAS lum -6 and hcGAS lum -6.
CCCCN(C)c1c(CC)nc2ccc(C(=O)NCCc3ccccn3)cn12 was read as mcGAS lum -5, NPYLR7 agonist -2 and hcGAS lum -4.
Screening CC(=O)NN1C(=O)/C(=C\c2ccc(O)cc2)SC1=S returned mcGAS lum -8, NPYLR7 agonist 81* and hcGAS lum -8.
N#CC1C(=N)Oc2cc(N)ccc2C1c1ccccc1I (centres undefined) was read as NPYLR7 agonist 26 and hcGAS lum -3.
For CCSc1nnc(NC(=O)/C=C/c2ccc(Cl)cc2Cl)s1 the results were mcGAS lum 3, NPYLR7 agonist 0 and hcGAS lum 7.
CCCCc1nn2c(N)c(C=C3C=CC(=O)C(OCC)=C3)c(=O)nc2s1 was read as NPYLR7 agonist 39 and hcGAS lum -2.
For O=C(c1cnns1)N1CCCN(c2ncc(C(F)(F)F)cc2Cl)CC1 the results were NPYLR7 agonist 9 and hcGAS lum -4.
Screening CCN1CC=C2C(C#N)C(=N)C(C#N)(C#N)C(c3cccs3)C2C1 (centres undefined) returned mcGAS lum -2, NPYLR7 agonist 50* and hcGAS lum 0.
Screening CCC(C)N(CC(=O)N(CCc1ccccc1)Cc1ccco1)C(=O)C(C)(C)C (centres undefined) returned mcGAS lum -2, NPYLR7 agonist -4 and hcGAS lum 4.
Screening O=C(CN1CCCC(C(F)(F)F)C1)Nc1ccccc1C(=O)c1ccccc1 (centres undefined) returned NPYLR7 agonist 3 and hcGAS lum -3.
Cc1cc(C)nc(SCc2cc(=O)c(OC(=O)Cc3ccc(F)cc3)co2)n1 was read as mcGAS lum 82*, NPYLR7 agonist -16 and hcGAS lum 5.
For COCCN1C(=O)CC(CC(=O)N2CCN(C3CCCCC3)C(=O)C2)(c2cccc(OC)c2)C1=O (centres undefined) the results were mcGAS lum -10, NPYLR7 agonist 15 and hcGAS lum -5.
For COc1cc(C=C(C#N)S(=O)(=O)c2ccc(F)cc2)cc(OC)c1OC the results were NPYLR7 agonist 11 and hcGAS lum -9.
Screening Cc1nonc1C(=O)N1CCc2c([nH]c3ccccc23)C1C1CCCCC1 (centres undefined) returned mcGAS lum -5, NPYLR7 agonist 3 and hcGAS lum -3.
Screening COCCC1CN(Cc2cccc(OC)c2O)CCO1 (centres undefined) returned NPYLR7 agonist -1 and hcGAS lum 0.
Screening CCCn1c(=NC(=O)C2=COCCO2)sc2cc(F)ccc21 returned mcGAS lum -7, NPYLR7 agonist 2 and hcGAS lum -5.
CC(C)C(NC(=O)c1cccc(F)c1)c1ccc2c(c1)OCCCO2 (centres undefined) was read as NPYLR7 agonist 3 and hcGAS lum 0.
`COc1cc(/C=C(/C#N)c2nc3cc(Cl)ccc3s2)ccc1O` gave NPYLR7 agonist 102* and hcGAS lum -16.
Screening CCN1C(=O)/C(=C/C=C2/Sc3ccccc3N2CC)SC1=Nc1ccccc1C returned mcGAS lum -2, NPYLR7 agonist -4 and hcGAS lum -3.
Cc1cc(=S)n2c([nH]c3ccccc32)c1C#N was read as NPYLR7 agonist -8 and hcGAS lum 41*.
`N#CC1C(=N)SC(=N)C(C#N)C1c1ccccc1F` (centres undefined) gave mcGAS lum 59*, NPYLR7 agonist 47*! and hcGAS lum 68*!.
Screening CCc1ccc(/C=C2\Oc3c(ccc4c3CN(C3CCS(=O)(=O)C3)CO4)C2=O)cc1 (centres undefined) returned mcGAS lum -1, NPYLR7 agonist 66* and hcGAS lum 0.
`Nc1c(S(=O)(=O)O)cc2c3c(cccc13)C(=O)N(CCO)C2=O` gave mcGAS lum -1, NPYLR7 agonist 93* and hcGAS lum -8.
`N#CC1C(=N)SC(=N)C(C#N)C1c1ccc(Cl)cc1Cl` (centres undefined) gave NPYLR7 agonist 164* and hcGAS lum 7.
`Brc1c(Br)c(Br)c2n[nH]nc2c1Br` gave mcGAS lum 84*, NPYLR7 agonist 4 and hcGAS lum 41*.
Cc1nc(-c2ccccc2)nc(N2CCN(C(=O)NC(C)C)CC2)c1Cc1c(F)cccc1Cl was read as mcGAS lum -8, NPYLR7 agonist 5 and hcGAS lum -3.
CC(=O)CSc1sc2c(O)cc(=O)[nH]c2c1C#N was read as mcGAS lum 73*, NPYLR7 agonist 13 and hcGAS lum -2.
For COc1ccc(-c2nnc(-c3cc4c(ccc5ccccc54)oc3=O)o2)cc1 the results were mcGAS lum -1, NPYLR7 agonist -4 and hcGAS lum 3.
`COc1ccc(C(=O)CSc2nnc(NC(C)(C)C)s2)cc1` gave NPYLR7 agonist 10 and hcGAS lum -5.
`Cc1cc2c(c(=O)[nH]1)C(=O)O/C2=C\c1ccc(C)o1` gave mcGAS lum -2, NPYLR7 agonist 20 and hcGAS lum -2.
